# Screens deposited in PubChem by National Center for Advancing Translational Sciences (NCATS).
# Sampled rows, rich in hits. Any-hit rate of the full collection: about 19%.
# HT1080 IDH1KD tx = toxicity to HT-1080 IDH1 knockdown cells (counter line); HT-1080 IDH1 knockdown viability, ATP luminescence, 48 h; 360,000 compounds, 2% hits; Potency, µM (top dose mostly 46.1 µM), inactives show top-dose activity, negative = toxicity, most hits filed as cytotoxic; AID 686971;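 note: 0% = DMSO wells and -100% = cell-free medium wells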
#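 IDH1KD HT-1080 cells, 750/well, RPMI + 5% FBS; compound pinned after 2 h settling; 48 h, 37 °C; CellTiter-Glo luminescence; % activity normalised to DMSO and no-cell wells; curves fitted, classed by r2 and efficacy.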
# DT40 TDP1 no CPT = qHTS for Inhibitors of human tyrosyl-DNA phosphodiesterase 1 (TDP1): qHTS in cells in absence of CPT; AID 686978, 2013; DT40 Tdp1-/- hTDP1 cells, no CPT, ATP luminescence, 48 h; 420,000 compounds, 15% hits; Potency, µM (doses to about 46.2 µM), for the others: top-dose activity change, negative = growth inhibition, actives largely listed as inhibitors; note: nearly all actives have a fitted effect of over 55% in size
#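 Chicken DT40 Tdp1-/- cells complemented with human TDP1, screened without camptothecin (DMSO vehicle only), 400 cells/well. Compounds pin-transferred, cells incubated at 37 °C for at least 48 hr. Growth read as ATP-dependent luminescence (CellTiter-Glo, 30 min at RT).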
# HT1080NT lethal = kills 2HG-producing HT-1080-NT fibrosarcoma cells | Potency, µM (highest dose often 46.1 µM), inactives show at the highest dose activity, negative = less viability, actives largely listed as cytotoxic | HT-1080-NT fibrosarcoma viability, CellTiter-Glo ATP luminescence, 48 h | 360,000 compounds, 1.6% hits;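 note: NT is the 2HG producing partner of a matched IDH1 knockdown line; 0% = DMSO-treated cells and -100% = media-only wells without cells; nearly all actives have a fitted effect of over 55% in size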
#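 Fibrosarcoma NT cells, 750 per well in 5% FBS RPMI, were exposed to compound for 48 hours. Viability: CellTiter-Glo luminescence.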
# DT40 TDP1 CPT = DT40-hTDP1 cell growth loss with CPT; chicken DT40 Tdp1-/-;hTDP1 cells + 20 nM CPT, ATP luminescence, 48 h; Potency, µM (top dose mostly 46.2 µM), without a hit: top-dose activity change, negative = growth inhibition, usual class: inhibitors; 420,000 compounds, 12% hits; note: nearly all actives have a fitted effect of over 55% in size
#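 Chicken DT40 Tdp1-/- cells stably complemented with human TDP1 were seeded at 400 cells/well in medium containing 20 nM camptothecin, exposed to pin-transferred compounds, and grown at 37 °C for at least 48 hr. Viability was read as ATP luminescence.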
# KB-3-1 cytotox = kills parental KB-3-1 adenocarcinoma cells; KB-3-1 viability, CellTiter-Glo ATP luminescence, 72 h; Potency, µM (top dose mostly 46.1 µM), actives largely listed as cytotoxic; 400,000 compounds, 1.4% hits; AID 1347075; note: nearly all actives have a fitted effect of over 60% in size
#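 KB-3-1 cells, DMEM (no phenol red) + 10% FBS; compound by pin transfer, 72 h, 37 °C. Readout: CellTiter-Glo luminescence after 10 min. Data normalized, curve-fitted.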
# KB-V1 MDR tox = kills drug-selected multidrug resistant KB-V1 cells; KB-V1 MDR cells viability, CellTiter-Glo, 72 h; Potency, µM (highest dose often 46.1 µM), hits mostly cytotoxic; 400,000 compounds, 3.4% hits; AID 1347076; note: nearly all actives have a fitted effect of over 60% in size
#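 Luminescent ATP read-out (CellTiter-Glo, 10 min) measures survival of drug-selected KB-V1 MDR cells after 72 h, 37 degrees C compound exposure. Medium: phenol-red-free DMEM, 10% FBS. Values from fitted concentration-response curves.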
# The depositor's hits bear a star; i = inactive; ? = inconclusive; . = no result shown. Calls come from the whole dose curve; as a rule, active = well fitted curve in the direction sought with a large enough effect; inconclusive = small, poorly fitted or top-dose-only effect, or another doubt; inactive = no such curve, though single readings can be large; an effect the other way counts as inactive or inconclusive. Unless noted, % is set by controls: 0 for no effect and ±100 for the full control effect; potency is the fitted concentration of half-maximal effect.
SMILES,HT1080 IDH1KD tx,DT40 TDP1 no CPT,HT1080NT lethal,DT40 TDP1 CPT,KB-3-1 cytotox,KB-V1 MDR tox
COc1ccc(-n2c(=O)c3c4c(sc3n(Cc3ccccc3)c2=O)CCC4)c(OC)c1,.,23µM*,.,?,.,.
C[C@H](CO)N1C[C@H](C)[C@@H](CN(C)C(=O)Nc2ccc(C(F)(F)F)cc2)Oc2c(NC(=O)Nc3ccc(C(F)(F)F)cc3)cccc2C1=O,?,7.3µM*,?,9.2µM*,16µM*,?
CCn1ncc(/C=N\NC(=O)c2ccc3c(c2)c(C)c(C)n3Cc2ccccc2)c1C,?,?,?,-29%,?,?
CCOc1ccc(OCC)c(NC(=O)CCCN2C(=S)NC(C)(C)CC2C)c1 (stereo unspecified),-1%,16µM*,13%,16µM*,i,i
CN1CCN(C(c2ccc(Cl)cc2)c2cc(Cl)c3cccnc3c2O)CC1 (stereo unspecified),23µM*,16µM*,?,?,?,?
O=C(COC(=O)COc1ccccc1)Nc1cccc([N+](=O)[O-])c1,0%,-12%,-2%,-6%,i,i
COc1ccc(S(=O)(=O)N2CCSCC2)cc1C(N)=O,3%,0%,3%,?,i,i
CCOC(OCC)c1nc(N)[nH]c(=O)c1CCCCc1ccccc1,-5%,16µM*,-16%,23µM*,i,i
COc1cccc(Nc2sc(C(=O)c3ccc(F)cc3)c(N)c2C(=O)NCc2ccc(Cl)cc2)c1,.,21µM*,.,-95%,i,i
CC(=O)CCC1C2C(O)C(C(C)C)C(OC(=O)/C=C/c3ccccc3)CC12C (stereo unspecified),-15%,26µM*,1%,18µM*,i,i
C=CCn1c(=O)/c(=C/c2ccc(Cl)cc2)s/c1=C(/C#N)c1nnc2n1CCCCC2,9%,?,0%,?,i,i
Cc1ccc(C)c(NC(=O)c2ccc3ccccc3n2)c1,-5%,?,-8%,?,i,i
CCN1C(=O)/C(=C/c2ccc(OCc3ccc(C(=O)O)cc3)c(Cl)c2)NC1=S,-16%,-3%,-13%,-5%,i,i
CCc1cccc(C)c1NC(=O)C1CCCO1 (stereo unspecified),16%,-12%,14%,-9%,i,i
O=C(CCCN1C(=O)/C(=C\c2cccc(Br)c2)SC1=S)Nc1ccc(C(=O)O)cc1,13%,-16%,-1%,6%,i,i
Cc1nn2c(NCCCN(C)C)c3c(nc2c1-c1ccccc1)CCCC3,?,?,?,?,i,?
O=C(Nc1cccc(Cl)c1)Nc1nnc(CC2=CCCCC2)s1,-1%,18µM*,-1%,4.6µM*,23µM*,i
CCC(=O)Nc1ccc2nc(SCC(=O)N3CCOCC3)sc2c1,3%,-7%,-6%,1%,i,i
CC(C)(C)n1nnnc1C(c1ccnc2ccccc12)N1CCN(C/C=C/c2ccccc2)CC1 (stereo unspecified),-28%,16µM*,?,16µM*,i,i
COc1ccc(NC(=O)CN2CCN(CC(=O)Nc3ccccc3F)CC2)c(OC)c1,4%,?,7%,23µM*,i,i
CCN(CC)c1ccc(Nc2cc3n(c(=O)n2)CCc2cc(OC)c(OC)cc2-3)cc1,?,?,26µM*,3%,i,i
